An excerpt weighted towards active compounds, which were near 8.2% of everything screened.
ELG1 repair inh = blocks ELG1-dependent DNA repair in HEK293T cells | HEK293T ELG1-luciferase reporter, luminescence, 16 h; DNA damage induced by 5-fluorouridine | Potency, µM (series often up to 46.1 µM), without a hit: at the highest dose activity change, negative = inhibition, hits mostly inhibitors | 330,000 compounds, 2.3% hits; also: % is scaled to controls: 0 for no effect and ±100 for the full control effect; nearly all actives have a fitted effect of over 55% in size
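Cells (2,000 per well) received 5-fluorouridine plus test compound or DMSO and were incubated 16 hr at 37 °C, 5% CO2. Luciferase activity was read by luminescence 30 min after ONE-Glo addition; signal suppression marked inhibition of damage-induced ELG1 function.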
KB-3-1 tox = KB-3-1 parental cell cytotoxicity. KB-3-1 viability, CellTiter-Glo ATP luminescence, 72 h. Potency, µM (series often up to 46.1 µM), hits mostly cytotoxic. 400,000 compounds, 1.4% hits. AID 1347075; also: % is scaled to controls: 0 for no effect and ±100 for the full control effect; nearly all actives have a fitted effect of over 60% in size
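Screening of KB-3-1 cells (DMEM, 10% FBS, phenol-red free) ran from lowest to highest compound concentration; after 72 h at 37 °C viability was read luminescently and curves fitted.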
MCF10A rereplic = inducers of DNA re-replication in MCF 10A breast cells. 350,000 compounds, 2.9% hits. MCF 10A DNA re-replication, Hoechst nuclear intensity, 48 h. AID 624296. Potency, µM (series often up to 46.1 µM), for the others: at the top dose activity, positive = re-replication, hits mostly activators; also: % of control where 0% means no effect; nearly all actives have a fitted effect of over 50% in size
KB-V1 MDR tox = KB-V1 MDR subline cytotoxicity; 400,000 compounds, 3.4% hits; AID 1347076; Potency, µM (doses to about 46.1 µM), most hits filed as cytotoxic; KB-V1 MDR cells viability, CellTiter-Glo, 72 h; also: % is scaled to controls: 0 for no effect and ±100 for the full control effect; nearly all actives have a fitted effect of over 60% in size
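Cells of the MDR subline KB-V1 are plated, dosed with compound at multiple concentrations, and incubated 72 h at 37 degrees C; CellTiter-Glo is then added and luminescence read after 10 min.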
SW480 rerep = DNA re-replication induction in SW480 cells; SW480 DNA re-replication, Hoechst DNA content imaging, 48 h; Potency, µM (series often up to 46.1 µM), for inactives: top-dose re-replication activation, actives largely listed as activators; 340,000 compounds, 1.8% hits; AID 624297; also: % of control where 0% means no effect; nearly all actives have a fitted effect of over 55% in size
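Image-based DNA-content assay: after two days of treatment, nuclei were labelled with the DNA dye Hoechst and imaged, and hits were compounds raising the count of nuclei showing high fluorescence intensity.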
Starred values were filed as active, the others as inactive; i = inactive; ? = inconclusive; · = not tested or not shown; [ ] = remark or other dose. Calls follow the shape of the dose curve; as a rule, active = well fitted curve in the direction sought with a large enough effect; inconclusive = small, poorly fitted or top-dose-only effect, or another doubt; inactive = no such curve, though single readings can be large; an effect the other way counts as inactive or inconclusive. Potency is read from the fitted curve at half-maximal effect.

SMILES | ELG1 repair inh | KB-3-1 tox | MCF10A rereplic | KB-V1 MDR tox | SW480 rerep
C/C(=N/NC(N)=S)c1ccc(Br)s1 | -2.4% | ? | -0.2% | 8.2µM* | ?
N#CC1=C(N)C2=CCCC[C@H]2[C@H](c2ccc(Br)cc2)C1(C#N)C#N | 16.8% | i | 16.4µM* | i | ?
O=C(Nc1ccc(Br)cn1)c1ccc(Br)s1 | ? | ? | 18.4µM* | 23.1µM* | 8.2µM*
CN(c1ccccc1)C(CNS(=O)(=O)c1ccccc1)c1ccccc1 (stereo unspecified) | · | i | · | i | ·
Cc1nc(NC2=NCN(CCCN3CCOCC3)CN2)nc2c(C)cccc12 | -4.6% | 8.2µM* | ? | i | ?
COc1ccc(NC(=O)CN(C)C(C)C(=O)N2CCCCC2)cc1 (stereo unspecified) | 6.2% | i | -4.4% | 11.6µM* | -5.8%
O=C(Oc1coc(CSc2ncccn2)cc1=O)c1cccc([N+](=O)[O-])c1 | 7.2% | i | -1.7% | i | -7.2%
O=C1C(Cl)=C(NCCc2ccccc2)C(=O)c2ccccc21 | · | ? | ? | ? | 5.17µM*
CC(=O)n1cc([C@@H]2C=C(C(=O)O)O[C@H](OCc3ccc(CO)cc3)C2)c2ccccc21 | 19.4% | i | ? | i | ?
Cc1ccc(-c2nc3ccccc3s2)cc1NC(=O)c1ccc2c(c1)OCO2 | ? | i | 8.1% | i | ?
CCN(CC)C(=O)c1ccc2nc3ccccc3nc2c1 | ? | 5.8µM* | ? | 16.4µM* | 5.17µM*
O=C(Nc1ccccc1)C1=C[C@H](c2csc3ccccc23)C[C@H](OCCCCO)O1 | ? | i | 17.3% | i | -10.8%
CSCCC(NC(=O)c1ccco1)C(=O)N1CCCC(C(F)(F)F)C1 (stereo unspecified) | 16.0% | i | -3.4% | i | -2.9%
Nc1ccc(-c2nc3ccc(N)cc3[nH]2)cc1 | ? | i | -0.5% | i | 4.8%
Cc1ccc(S(=O)(=O)N2CC3C(=O)C[C@@H](c4ccccc4)N(S(=O)(=O)c4cccc(Cl)c4)C3CC2c2ccccc2)cc1 (stereo partly specified) | · | i | · | i | ·
Cc1cccc(NC(=S)N/N=C/c2cccn2Cc2ccc(F)cc2)c1 | ? | i | 8.2µM* | ? | 13.3%
COc1ccc(-c2ccc3c(=O)cc(-c4ccsc4)oc3c2)cn1 | -19.7% | i | ? | i | ?
Cc1ccc(NNC(=O)C(O)(c2cccc(C(F)(F)F)c2)c2cccc(C(F)(F)F)c2)cc1 | 18.4µM* | 16.4µM* | 11.6µM* | ? | ?
Cc1cc(CN2CCCC(CNC(=O)c3ccc(F)cc3)C2)cc(C)c1O (stereo unspecified) | 6.2% | i | 23.1µM* | i | ?
CC(=O)c1ccc(-c2cccc(-c3nc4ccccn4c3NC3CCCCC3)c2)cc1 | 3.55µM* | ? | ? | ? | ?
CCOc1ccc(CNC(=O)CCCn2ccc3cc(S(=O)(=O)N4CCCC4)ccc32)cc1 | -6.7% | ? | ? | ? | -6.3%
Oc1ccc(C[C@H]2CNC(=S)N2CC2CCCN2C[C@H](Cc2ccc(O)cc2)N2C[C@H](Cc3ccc(O)cc3)N(CC3CCCCC3)C2=S)cc1 (stereo partly specified) | · | ? | 11.6µM* | i | ?
O=C(CSc1nnc(CNc2ccc(F)cc2)o1)N1CCN(C(=O)c2ccco2)CC1 | -9.4% | ? | 2.2% | i | 1.5%
COCCNc1nc2sc3c(c2c(=O)n1Cc1ccco1)CCCCC3 | ? | i | 8.2µM* | i | -9.5%
CC(=O)N1N=C(c2ccc(C)cc2)OC1c1ccc(Br)cc1 (stereo unspecified) | 4.1% | i | ? | i | -2.2%
CCOc1cc(C(=O)OCC(=O)c2c(N)n(C)c(=O)n(C)c2=O)cc(OCC)c1OCC | -15.1% | i | 3.3% | 18.4µM* | -0.5%
COc1cccc2sc(Nc3nnc(-c4ccccc4Cl)o3)nc12 | ? | ? | ? | i | 2.59µM*
COc1cccc2cc(C(=O)C3=C(O)C(=O)N(CCN(C)C)C3c3ccc(F)cc3)oc12 (stereo unspecified) | 6.2% | i | 5.8µM* | i | 8.2µM*
CC(=O)O[C@@H](C)C[N+](C)(C)C | · | · | 1.6%[20.6 µM] | · | 2.5%[20.6 µM]
C/C(=N/Nc1cc(-c2ccccc2)nc(-c2ccccc2)n1)c1ccc(O)cc1 | 0.6% | ? | 18.4µM* | 18.4µM* | -2.3%
